Records with an inconclusive call do not appear. Entries that show only a call come without a potency. The source made the active and inactive calls. Calls come from the whole dose curve; as a rule, active = well fitted inhibition curve with a large enough effect; inconclusive = small, poorly fitted or top-dose-only effect; inactive = flat fitted curve, though single readings scatter.
What was measured:
[1] = biological target: Glutathione peroxidase 1 (Homo sapiens) (UniProt P07203); assay: Primary qHTS Assay for Inhibitors of Recombinant Selenoprotein Glutathione Peroxidase 1 (GPX1) (AID 1845191)
Method in brief: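 GR-coupled readout: NADPH consumption tracked by fluorescence, ex 340/em 450 nm, at t=0 and after 15 min at RT. Final mix 10 nM GPX1, 1 mM GSH, 0.5 mM CHP, 0.5 mM NADPH, 100 nM GR, 0.01% BSA, following 30 min enzyme–compound preincubation.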

[2] = biological target: Phospholipid hydroperoxide glutathione peroxidase GPX4 (Homo sapiens) (UniProt P36969); assay: Primary qHTS Assay for Inhibitors of Recombinant Selenoprotein Glutathione Peroxidase 4 (GPX4) (AID 1845192); note: potency is the fitted concentration of half-maximal effect
Method in brief: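 Steps: GPX4 plus compound, 30 min RT; add GR/GSH/NADPH master mix; start with cumene hydroperoxide; read 340/450 nm fluorescence at 0 and 15 min. Finals were 200 nM GPX4, 1 mM GSH, 0.5 mM CHP, 0.5 mM NADPH, 100 nM GR.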
Note: nearly all actives have a fitted effect of over 65% in size.

Chain of Phospholipid hydroperoxide glutathione peroxidase GPX4 (Homo sapiens) (P36969 whole entry, looked up): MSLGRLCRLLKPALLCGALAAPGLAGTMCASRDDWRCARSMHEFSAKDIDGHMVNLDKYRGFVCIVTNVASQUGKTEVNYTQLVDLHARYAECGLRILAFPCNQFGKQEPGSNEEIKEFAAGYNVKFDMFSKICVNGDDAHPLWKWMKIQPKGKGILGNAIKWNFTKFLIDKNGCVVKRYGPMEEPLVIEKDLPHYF
Chain of Glutathione peroxidase 1 (Homo sapiens) (P07203 whole entry, looked up): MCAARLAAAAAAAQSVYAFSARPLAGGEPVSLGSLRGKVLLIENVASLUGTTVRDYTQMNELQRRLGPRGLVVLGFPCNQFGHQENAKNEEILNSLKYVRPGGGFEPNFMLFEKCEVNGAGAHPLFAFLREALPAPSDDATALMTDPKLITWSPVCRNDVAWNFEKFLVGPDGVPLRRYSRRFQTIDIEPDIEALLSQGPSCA

| Compound | Potency [1] | Potency [2] |
| --- | --- | --- |
| O=C1CN2Cc3c(ccc(Cl)c3Cl)N=C2N1 | inactive | inactive |
| CCN(CC)CCCCNc1nc2cc(Cl)c(Cl)cc2nc1-c1ccc(-c2cccs2)s1 | inactive | 20.2 µM (active) |
| Cc1ccc(NC(=O)c2ccc(CN3CCN(C)CC3)cc2)cc1Nc1nc(-c2cccnc2)cs1 | inactive | inactive |
| COC(=O)[C@H](c1ccccc1Cl)N1CCc2sccc2C1 | inactive | inactive |
| CC1CNc2c(cccc2S(=O)(=O)N[C@@H](CCCN=C(N)N)C(=O)N2CC[C@@H](C)C[C@@H]2C(=O)O)C1 (stereo partly specified) | inactive | inactive |
| COc1cc2c(cc1OC)CC(=O)N(CCCN(C)C[C@H]1Cc3cc(OC)c(OC)cc31)CC2 | inactive | inactive |
| CN1CC(=O)NC1=NC(=O)Nc1cccc(Cl)c1 | inactive | inactive |
| N#CC(c1ccnc(NCCc2cccnc2)n1)c1nc2ccccc2s1 (stereo unspecified) | inactive | inactive |
| Cc1cccc(Nc2nc(N[C@@H]3CCCC[C@H]3N)ncc2C(N)=O)c1 | inactive | inactive |
| Nc1ccn([C@@H]2O[C@H](CO)[C@@H](O)[C@H]2O)c(=O)n1 | inactive | inactive |
| Cc1cc(C(C)Nc2ccccc2)c2nc(N3CCOCC3)cc(=O)n2c1 (stereo unspecified) | inactive | inactive |
| CCCCOCCOc1nc(-c2ccc(C(=O)O)c(F)c2)sc1C | inactive | inactive |
| NC[C@H]1O[C@H](O[C@@H]2[C@@H](O)[C@@H](O[C@H]3O[C@H](CO)[C@@H](O)[C@H](N)[C@@H]3O)[C@H](N)C[C@@H]2N)[C@H](O)[C@@H](O)[C@H]1O | inactive | inactive |

Source: PubChem BioAssay (NCATS)
